In PubChem BioAssay (NCI) one finds growth data, which are given here for 30 molecules.

Common to all, as to assay: NCI-60 one-dose screen, 48 h (100 = growth as untreated, 0 = no growth, -100 = all killed)
What all share (details): 10 µM unless noted

In assay [1] the test system is T-47D breast.
In assay [2] the test system is BT-549 breast.
Assay [3] concerns MDA-MB-435 melanoma.
For assay [4], the system named is SW-620 colon.
For assay [5], the system named is MCF7 breast.
In assay [6] the test system is HCT-116 colon.
In assay [7] the test system is HCC-2998 colon.
The subject of assay [8] is KM12 colon.

Compounds without any hit were thinned out: in the full panel of roughly 83,000, 20% have a hit.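 Treatment: one concentration, 48 hours, 96-well format. Scoring: percent growth, with anything below 10 considered active.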 Unmarked numbers belong to inactive results. Calls of active or inactive are those of the source.

`COc1nc2c(c(=O)n1C)CN(Cc1ccccc1)C=N2`: the growth is 67.1% in assay [1]; -4.81% (active) in assay [2]; 117% in assay [3]; 99.6% in assay [4]; 101% in assay [5]; 107% in assay [6]. In addition, the growth in assay [7] was 113%; in assay [8], 98.9%.

Consider `Cc1ncc(C(=O)Nc2ccc(CN3CCN(C)CC3)c(C(F)(F)F)c2)cc1C#Cc1cnc2cccnn12`, for which the growth in assay [1] is 40%; in assay [2], -10.8% (active); in assay [3] it was -54.1% (active); in assay [4], -5.14% (active); in assay [5] it was 2.92% (active); in assay [6], 0.541% (active). Besides, the figures for the growth in assay [7] and in assay [8] were 11.1% and -0.978% (active), respectively.

With `O=C(Oc1cccnc1)c1ccsc1Nc1ccnc(C(F)(F)F)c1`, the growth in assay [1] was 72.7%; in assay [2] it was 45%; in assay [3], 82.6%; in assay [4], 21%; in assay [5] it was 58.2%; in assay [6], 9.98% (active). In addition, the growth in assay [7] was 114%; in assay [8], 41%.

Take `C=CC(=O)Nc1cccc(-c2nc(SC)nc(Nc3cccc(OC)c3)c2C#N)c1`: the growth was 38.5% in assay [1]; 45.4% in assay [2]; 43.4% in assay [3]; 89.1% in assay [4]; 52.2% in assay [5]; 54.4% in assay [6]. For the same molecule, the growth in assay [7] is 82.3%; in assay [8] it was 87.9%.

As to `COc1cc(/C=C/C(=O)c2cccnc2Nc2ccc(F)cc2)cc(OC)c1OC`, the growth was 61.4% in assay [1]; 39.5% in assay [2]; 28.4% in assay [3]; 21.6% in assay [4]; 8.82% (active) in assay [5]; 13.9% in assay [6]. Moreover, the values for the growth in assay [7] and in assay [8] were 21.7% and 24.6%, respectively.

With `CC1=C[C@H]2c3c(c(O)c(O)c4oc5cc(O)ccc5c(=O)c34)[C@H](c3cc(O)c(O)c4oc5cc(O)ccc5c(=O)c34)[C@H]2C(C)(C)C1`, the growth is 18.1% in assay [1]; 31.4% in assay [2]; 20% in assay [3]; 19.5% in assay [4]; 15.4% in assay [5]; 1.38% (active) in assay [6]. Also, the growth in assay [7] is 75.4%; in assay [8], 15%.

`COc1cccc(/C=C2\Oc3cc(OCCN4CCCC4)ccc3C2=O)c1`: the growth is 91.4% in assay [1]; 80.4% in assay [2]; 99.5% in assay [3]; 86.9% in assay [4]; 77.4% in assay [5]; 78% in assay [6]. Also, the growth in assay [7] was 82.6%; in assay [8] it was 97.8%.

In the case of `C#Cc1cccc(NC(=O)c2ccccc2NC(=O)CCl)c1`, the growth was 77.7% [8.25 µM] in assay [1]; 61.6% [8.25 µM] in assay [2]; 89.9% [8.25 µM] in assay [3]; 79.5% [8.25 µM] in assay [4]; 67.9% [8.25 µM] in assay [5]; 49.4% [8.25 µM] in assay [6]. Further, the growth is 99.2% [8.25 µM] in assay [7] and 99.7% [8.25 µM] in assay [8].

Turning to `COc1ccc(/C=C\c2cc(OC)c(OC)c(OC)c2)cc1OC(=O)c1cccc(Cn2cc(CCOC(=O)[C@H](N)Cc3cn(C)c4ccccc34)nn2)c1`, the growth in assay [1] was 70.2%; in assay [2] it was 3.82% (active); in assay [3], -32.7% (active); in assay [4], 28.6%; in assay [5], 12.6%; in assay [6], 3.68% (active). In addition, the results for the growth in assay [7] and in assay [8] were 20.7% and 5.51% (active), respectively.

`Cc1cc(N2CCN(c3ccnc4cc(Cl)ccc34)CC2)nc(N2CCOCC2)n1`: the growth in assay [1] is 46.9%; in assay [2], 86%; in assay [3] it was 88.7%; in assay [4], 101%; in assay [5] it was 75.1%; in assay [6], 70.3%. Besides, the results for the growth in assay [7] and in assay [8] were 89% and 85.6%, respectively.

In the case of `COc1ccc(/C=C/C(=O)c2cc(O)ccc2O)cc1`, the growth was 89.8% in assay [1]; 90.4% in assay [2]; 75.8% in assay [3]; 100% in assay [4]; 94% in assay [5]; 97.4% in assay [6]. Also, the growth in assay [7] was 106%; in assay [8], 84.1%.

For the molecule `O=C1/C(=C(/c2ccccc2)N2CCOCC2)Cc2ccccc21`, the growth is -34.4% (active) in assay [1]; -7.68% (active) in assay [2]; 12.6% in assay [3]; 0.554% (active) in assay [4]; 17.9% in assay [5]; -46.3% (active) in assay [6]. Moreover, the growth in assay [7] is -71.8% (active); in assay [8] it was 36.2%.

For the molecule `O=C(N(c1ccccc1)c1ccccc1)n1ccc2nc(Cl)nc(Cl)c21`, the growth was 34.2% in assay [1]; 47.2% in assay [2]; 37.9% in assay [3]; 51.1% in assay [4]; 32.5% in assay [5]; 49.6% in assay [6]. Besides, the figures for the growth in assay [7] and in assay [8] were 91.5% and 55.7%, respectively.

Take `N#CN1CC[C@H](C(=O)Nc2cc3cc(C(N)=O)ccc3cn2)C1`: the growth in assay [1] is -21.6% (active); in assay [2], -5.54% (active); in assay [3], 3.57% (active); in assay [4], 6.39% (active); in assay [5] it was 6.05% (active); in assay [6], 1.69% (active). The growth in assay [7] is -1.56% (active); in assay [8], 1.65% (active).

Take `CN(C)CCCNc1c2ccccc2nc2ccccc12`: the growth was 68.5% in assay [1]; 72.6% in assay [2]; 96.1% in assay [3]; 103% in assay [4]; 92% in assay [5]; 99% in assay [6]. Besides, the growth in assay [7] is 107%; in assay [8] it was 97.3%.

For `CCOC(=O)c1csc(NC(=O)COc2cccc(/C=C3\CSc4ccccc4C3=O)c2)n1`, the growth in assay [1] is 73.8%; in assay [2] it was -88% (active); in assay [3], 17.9%; in assay [4], -65.5% (active); in assay [5], 2.02% (active); in assay [6], 4.95% (active). For the same molecule, the figures for the growth in assay [7] and in assay [8] were -31.8% (active) and -64.4% (active), respectively.

Take `COc1ccc(-n2nc(C)c3c(Nc4ccc(NC(=O)Nc5cc(C(F)(F)F)ccc5F)cc4)ncnc32)cc1`: the growth in assay [1] was 11.8%; in assay [2], 65.4%; in assay [3], 53%; in assay [4], 46%; in assay [5] it was 34.2%; in assay [6], 22%. For the same molecule, the growth in assay [7] is 21.2%; in assay [8] it was 16.5%.

As to `CN(C)[C@@H]1C(=O)C(C(=O)NCc2nc3[nH]cnc(=S)c3[nH]2)=C(O)[C@@]2(O)C(=O)C3=C(O)c4c(O)cccc4[C@@](C)(O)[C@H]3C[C@@H]12`, the growth in assay [1] was 40.4%; in assay [2], 54%; in assay [3] it was 33.8%; in assay [4], 73.8%; in assay [5], 16.6%; in assay [6], 33.8%. For the same molecule, the values for the growth in assay [7] and in assay [8] were 16.3% and 68.5%, respectively.

In the case of `O=C(NCCN1CCOCC1)Nc1ccc(-c2cc3c(Nc4ccc(Oc5cccc(C(F)(F)F)c5)c(Cl)c4)ncnc3s2)cc1`, the growth in assay [1] was -1.15% (active); in assay [2], 40%; in assay [3] it was 1.05% (active); in assay [4], -46.8% (active); in assay [5], -2.16% (active); in assay [6], -13% (active). Further, the growth in assay [7] is 5.37% (active); in assay [8], -65% (active).

In the case of `NC(CSC(c1ccccc1)(c1ccccc1)c1ccc(Cl)cc1)C(=O)O` (stereo not given), the growth in assay [1] is 23.7%; in assay [2], 27.1%; in assay [3], -40.2% (active); in assay [4] it was 19.2%; in assay [5] it was 8.48% (active); in assay [6], 4.19% (active). The growth in assay [7] is -36.3% (active); in assay [8], 1.65% (active).

With `COc1cccc(-c2nn(C(C)(C)C)cc2-c2ccnc(NCCCNS(=O)(=O)c3cccc4ccccc34)c2)c1`, the growth in assay [1] is 102%; in assay [2], 108%; in assay [3], 102%; in assay [4] it was 106%; in assay [5], 98.6%; in assay [6], 98.7%. The figures for the growth in assay [7] and in assay [8] were 114% and 99.5%, respectively.

As to `O=C(O)c1c(=O)cccc2ssc12`, the growth in assay [1] is -43% (active); in assay [2] it was 20.2%; in assay [3] it was 23.3%; in assay [4] it was -34.4% (active); in assay [5] it was -17% (active); in assay [6] it was 2.36% (active). For the same molecule, the growth in assay [7] is 13.5%; in assay [8], 3.59% (active).

As for `COc1cc(/C=C/C(=O)Nc2cccnc2Nc2ccc(F)cc2)cc(OC)c1OC`, the growth in assay [1] is 93.3%; in assay [2] it was 92.3%; in assay [3] it was 97.4%; in assay [4], 106%; in assay [5] it was 88.3%; in assay [6], 96.3%. Further, the figures for the growth in assay [7] and in assay [8] were 109% and 96.8%, respectively.

For the molecule `O=C1Nc2c(ccc(Cl)c2Cl)/C1=C\c1ccc(C(F)(F)F)cc1`, the growth is 77.2% in assay [1]; 75.2% in assay [2]; 95.4% in assay [3]; 67.1% in assay [4]; 52.1% in assay [5]; 68.2% in assay [6]. The growth in assay [7] is 92.4%; in assay [8], 71.2%.

For `O=C(CCN1C(=O)/C(=C/c2ccc(Cl)cc2)SC1=S)NCCCN1CCOCC1`, the growth is 90.8% in assay [1]; 106% in assay [2]; 98.9% in assay [3]; 100% in assay [4]; 90.1% in assay [5]; 98.7% in assay [6]. Moreover, the growth is 105% in assay [7] and 104% in assay [8].

As to `Cc1cc(NS(=O)(=O)c2ccc(-c3cnc(C4CC4)o3)cc2)ccc1Cl`, the growth in assay [1] is 32.4%; in assay [2], 28.8%; in assay [3], 0.57% (active); in assay [4], 21.7%; in assay [5], 11.1%; in assay [6], 13.3%. Moreover, the growth was 25.1% in assay [7] and 27% in assay [8].

Turning to `C=C1c2nc3ccccc3n2C=C(c2cccc(Cl)c2)N1Cc1ccc(OC)cc1`, the growth in assay [1] is -22.5% (active); in assay [2], -1.26% (active); in assay [3], -32.3% (active); in assay [4], 20.6%; in assay [5], 4.64% (active); in assay [6] it was 12.8%. Moreover, the growth is 25.7% in assay [7] and 13% in assay [8].

Turning to `COc1ccc2c(c1)c(-c1nonc1-c1cn(C)c3ccccc13)cn2C`, the growth in assay [1] is 33.5%; in assay [2] it was 60.2%; in assay [3], 1.09% (active); in assay [4], 24.5%; in assay [5] it was 24%; in assay [6], 26.6%. Moreover, the growth in assay [7] is 45.4%; in assay [8], 25.7%.

As for `CCc1nc(N)nc(N)c1C#CC(C)c1ccc(-c2ccncc2)cc1Cl` (stereo not given), the growth in assay [1] is 24%; in assay [2] it was 23.3%; in assay [3], 22.1%; in assay [4] it was 20.8%; in assay [5], 14.2%; in assay [6], 13.6%. Besides, the growth is 25.4% in assay [7] and 12.7% in assay [8].

`CCOC(=O)c1sc2nc(-c3cccc(O)c3)nc(N3CCOCC3)c2c1C`: the growth in assay [1] was 5.33% (active); in assay [2], 52.8%; in assay [3] it was 63.5%; in assay [4] it was 73.2%; in assay [5] it was 55.5%; in assay [6], 68.1%. Also, the growth in assay [7] was 78.2%; in assay [8] it was 63.3%.
